hgDAF12 agonist = agonists of H. glycines DAF-12 nuclear receptor. HEK293 GAL4-hgDAF12 UAS-luciferase reporter, agonist luminescence; normalized to butyrate control. activation, % at 6.8 µM. hit rate 1.8% among 370,000. AID 687014;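 active means activation above a cutoff set at the mean of all screened compounds plus 3 SD, cut at about 10% in these data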;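 further: 0% = DMSO wells and 100% = sodium butyrate wells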
ssDAF12 agonist = S. stercoralis DAF-12 activation, primary screen. HEK293 ssDAF-12/GRIP1 lit1-tk-luc reporter, luminescence; % of 3 µM dafachronic acid response. activation, % at 6.8 µM. hit rate 1% among 370,000. AID 652126;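 active means activation above the mean over all tested compounds plus 3 SD, cut at about 0.9% in these data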;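 further: 0% = DMSO-only wells and 100% = 3 µM delta7-dafachronic acid wells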
DAX1 inh-1 = DAX1 (NR0B1) inhibition, primary screen; HEK293T StAR-luciferase reporter, SF-1/DAX-1 repression relief; inhibition, % at 6.8 µM; hit rate 1.1% among 370,000; AID 652010;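 active means inhibition above the mean over all tested compounds plus 3 SD, cut at about 3.6% in these data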;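 further: 0% = DAX-1 cells with DMSO and 100% = cells lacking DAX-1 with DMSO; higher inhibition means more luminescence from relief of DAX-1 repression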
hcDAF12 agonist = activators of H. contortus DAF-12 nuclear receptor; HEK293 hcDAF-12 lit1-tk-luc reporter, luminescence; 0% DMSO, 100% Δ7-dafachronic acid; activation, % at 6.8 µM; hit rate 1.4% among 370,000; AID 652067;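 active means activation above the mean of all tested compounds plus 3 SD, cut at about 5.5% in these data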;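 further: 100% = response to 3 µM Δ7-dafachronic acid high control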
DAX1 inh-2 = NR0B1 (DAX1) inhibition. P51843. HEK293 Gal4-DAX1 luciferase reporter, luminescence. inhibition, % at 6.75 µM. hit rate 0.99% among 340,000;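 active means inhibition above the mean over all tested compounds plus 3 SD, cut at about 4.2% in these data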;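 further: 0% = DAX1-transfected cells with DMSO and 100% = empty-vector control cells with DMSO; inhibition shows as a rise in luminescence from relieved DAX1 repression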
hgDAF12 ag = hgDAF-12 agonism, confirmation assay | shares compounds with hgDAF12 agonist | HEK293 GAL4-hgDAF12 luciferase reporter, agonist mode; percent of butyrate response | activation, % at 6.8 µM | hit rate 80% among 3,300 | AID 743050;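 active means mean activation over triplicate wells above the hit cutoff derived from the earlier primary screen, cut at about 11% in these data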;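 further: 0% = DMSO low control and 100% = 2 mM sodium butyrate high control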
LXRb DAF12 ctr = activates human LXR-beta, counter-screen for DAF-12 agonists. 3,300 tested, under 10 active. AID 743051. HEK293 Gal4-LXR luciferase reporter, 24 h. shares compounds with hgDAF12 agonist. activation, % at 6.8 µM;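 active means mean activation of the triplicate above a set limit carried over from the primary screen, none filed active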
Target sequence (P55055 whole entry, looked up, the tested form may be a part): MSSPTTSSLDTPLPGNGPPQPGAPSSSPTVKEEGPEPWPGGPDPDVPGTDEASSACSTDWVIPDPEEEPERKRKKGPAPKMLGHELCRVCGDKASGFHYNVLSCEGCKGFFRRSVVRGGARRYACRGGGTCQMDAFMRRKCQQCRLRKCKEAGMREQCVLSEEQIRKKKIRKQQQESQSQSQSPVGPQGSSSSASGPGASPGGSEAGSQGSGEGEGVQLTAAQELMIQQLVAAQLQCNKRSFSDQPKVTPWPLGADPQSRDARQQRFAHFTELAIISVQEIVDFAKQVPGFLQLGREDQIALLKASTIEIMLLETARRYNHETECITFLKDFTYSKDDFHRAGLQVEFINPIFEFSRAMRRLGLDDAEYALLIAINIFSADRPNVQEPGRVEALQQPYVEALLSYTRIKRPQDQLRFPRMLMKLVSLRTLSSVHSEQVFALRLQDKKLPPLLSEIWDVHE
* marks the source's active call; other numbers are inactive results; nt = no result shown. A selection: hits, their analogues and other compounds. The true share with any hit is near 4.1%.

SMILES	hgDAF12 agonist	ssDAF12 agonist	DAX1 inh-1	hcDAF12 agonist	DAX1 inh-2	hgDAF12 ag	LXRb DAF12 ctr
COc1ccc(/C=C/C(=O)c2cc(Cl)ccc2O)c(OC)c1	6	-1	0	1	1	nt	nt
O=C(N/N=C\c1cccc(Cl)c1)c1n[nH]c2c1CCCC2	14*	-1	3	2	1	11*	1
Cn1c(SCC2CCCCC2)nnc1-c1ccco1	15*	0	1	1	nt	15*	0
Cc1nc2c(oc3ccccc32)c(=O)o1	14*	0	1	6.1*	2	9	0
Cc1ccc(C(=O)NCCCc2ccccc2)c(Cl)c1	15*	0	2	6.5*	5.1*	11*	0
C#CCN1C[C@@]2(O)CC[C@@H](O)[C@@H](OC)[C@@H]2[C@@]1(C)[C@H](O)CC=C(C)C	-2	-2	-1	-1	nt	nt	nt
CCOc1cccc(C(=O)NC(=S)Nc2ccccc2)c1	19*	0	2	3	3	16*	0
Cc1ccc(S(=O)(=O)NCC(=O)OCC(=O)Nc2ccc(C)c(S(=O)(=O)N3CCOCC3)c2)cc1	-4	-1	1	0	0	nt	nt
O=C(O)CCS(=O)(=O)c1ccccc1Cl	17*	-2	0	0	0	1	0
Cc1nc(C(C)NC(=O)c2cc(COc3ccc(C)c(C)c3)on2)c(C)s1 (configuration not stated)	13*	0	1	2	1	14*	1
O=C(CCN1C(=O)S/C(=C\c2ccccc2)C1=O)N1CCCCC1	0	0	0	0	-1	nt	nt
CC(=O)c1ccc(N/C=C\C(=O)c2ccc(C)cc2)cc1	18*	2.0*	2	3	2	20*	1
CC(=O)c1cc(-c2cccc(C(C)C)c2)c(=O)n2c1CCC2	0	0	0	0	nt	nt	nt
COc1cccc(/C=C/C(=O)OCC(=O)c2ccc(C)c(C)c2)c1OC	0	-1	-1	-1	0	nt	nt
COc1ccc2ccc(=O)oc2c1	-4	-1	-1	-2	4	nt	nt
O=C(c1cc2c(c(-c3cccc(-c4ccc(F)cc4)c3)n1)[C@H](CCO)N(C(=O)c1ccc3c(c1)OCO3)C2)N1CCOCC1	-3	-1	-2	-2	nt	nt	nt
CN=c1scc(-c2cccs2)n1/N=C/c1ccc(O)c(O)c1O	14*	0	3	6.1*	-1	11*	1
CCc1ccc(C(O)c2ncc(-c3ccc(Cl)cc3)[nH]2)cc1 (configuration not stated)	-1	-1	-1	0	nt	nt	nt
CCN1CCN(C(=O)c2ccc(-c3nc4ccccc4s3)s2)CC1	17*	1	4.3*	4	2	11*	1
COc1ccc2nc(NC(=O)CCNC(=O)c3ccco3)sc2c1	8	-1	2	5	1	nt	nt
O=C(N/N=C/c1ccco1)c1cc(-c2ccc3ccccc3c2)n[nH]1	15*	0	2	3	2	0	0
CNS(=O)(=O)c1ccc(NC(=O)c2ccccn2)cc1	14*	0	1	3	1	9	0
COc1ccc(S(=O)(=O)N2CCCCCC2)cc1C(=O)N(CC(C)C)C1CCS(=O)(=O)C1 (configuration not stated)	1	-1	0	-2	2	nt	nt
Cc1cc(CN2CCN(c3ncc(Cc4ccccc4)cn3)CC2)cc(C)c1O	1	-1	-1	-2	nt	nt	nt
Nc1cc(C(=O)c2ccccc2)ccc1N1CCOCC1	1	0	1	1	1	nt	nt
CCOC(=O)c1ccc(NCc2nc3ccccc3[nH]2)cc1	15*	0	3	5	1	5	0
COC(=O)c1cccc(NC(=O)c2onc3c2CCCC3)c1	17*	1	3.8*	6.0*	1	18*	1
Cc1ccc(C(=O)c2coc3ccc(O)cc23)cc1	18*	1.1*	4	5	2	22*	1
COc1cccc(NC(=O)/C=C/c2ccccc2[N+](=O)[O-])c1	16*	0	3	5	2	16*	1

Assay outcomes (PubChem BioAssay)
